Reference: PubChem BioAssay
Active and inactive are the calls of the source.

Tests used:
[1] = resazurin metabolic signal in HepG2 cells – cell-based, resazurin fluorescence, 24 h, PK04 Diversity Set, profiling panel (AID 1172); details: HepG2 viability, higher = more signal; also: test concentration not given here
[2] = budding yeast growth changes without added modifier – OD600, strain BY4716, 24 h, basal condition, primary screen (AID 1173); details: S. cerevisiae BY4716 growth, OD600, 24 h; higher = more signal, called active from +8 up or from −8 down
[3] = viability profiling in MM1S myeloma cells – cell-based, resazurin fluorescence, basal, 24 h, PK04 Diversity Set, profiling panel (AID 1174); details: higher = more signal, called active from +8 up or from −8 down;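 also: MM1S multiple myeloma cell line; test concentration not given here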
[4] = biological target: Dihydroorotate dehydrogenase (quinone), mitochondrial (Plasmodium falciparum (isolate 3D7)) (UniProt Q08210); experiment: inhibition of P. falciparum DHODH – biochemical, C-terminal His tag, absorbance 600 nm, primary screen (AID 1175); details: PfDHODH enzyme, DCIP absorbance 600 nm; higher = more signal, called active from +8 up or from −8 down;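 also: recombinant parasite enzyme with a five histidine tag at its C terminus; test concentration not given here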
Sequence of Dihydroorotate dehydrogenase (quinone), mitochondrial (Plasmodium falciparum (isolate 3D7)) (Q08210 whole entry, looked up): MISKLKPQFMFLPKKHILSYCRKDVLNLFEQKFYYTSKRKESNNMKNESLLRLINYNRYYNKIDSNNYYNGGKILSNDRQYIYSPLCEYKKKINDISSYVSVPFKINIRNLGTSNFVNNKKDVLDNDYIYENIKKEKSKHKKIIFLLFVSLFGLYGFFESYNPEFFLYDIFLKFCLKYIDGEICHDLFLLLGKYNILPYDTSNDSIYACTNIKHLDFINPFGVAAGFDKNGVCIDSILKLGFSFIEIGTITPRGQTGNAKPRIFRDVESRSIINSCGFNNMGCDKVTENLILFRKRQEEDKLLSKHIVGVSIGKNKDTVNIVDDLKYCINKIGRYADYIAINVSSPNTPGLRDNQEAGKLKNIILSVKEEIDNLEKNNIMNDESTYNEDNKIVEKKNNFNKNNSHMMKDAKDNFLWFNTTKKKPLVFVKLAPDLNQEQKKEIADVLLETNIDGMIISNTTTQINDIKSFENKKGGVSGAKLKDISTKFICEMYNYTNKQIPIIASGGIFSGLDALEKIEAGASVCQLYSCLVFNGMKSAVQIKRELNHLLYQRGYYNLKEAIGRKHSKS

[5] = growth modulation of vineyard yeast isolate – strain RM11-1a, OD600, basal, 24 h, primary screen (AID 1177);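 also: cultures grown under basal conditions with no added stressor; test concentration not given here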; details: S. cerevisiae RM11-1a growth, OD600, 24 h; higher = more signal, called active from +8 up or from −8 down
[6] = growth of efflux-deficient E. coli DRC39 – strain DRC39, OD650, 24 h, E. coli filamentation inducers, primary screen (AID 1178);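 also: growth measured as culture turbidity by optical density at 650 nm; test concentration not given here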; details: E. coli DRC39 acrAB, higher = more signal, called active from +8 up or from −8 down
[7] = growth of efflux-deficient E. coli DRC39 – strain DRC39, OD650, 48 h, E. coli filamentation inducers, primary screen (AID 1179);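 also: screen aims at cell division blockers that make cells filament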; details: E. coli DRC39 delta-acrAB growth, higher = more signal, called active from +8 up or from −8 down
[8] = viability profiling in RPMI8226 myeloma cells – cell-based, resazurin fluorescence, basal, 24 h, PK04 Diversity Set, profiling panel (AID 1180); details: higher = more signal;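 also: RPMI8826 multiple myeloma cell line at 5000 cells per well; test concentration not given here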
[9] = biological target: E3 ubiquitin-protein ligase XIAP (Homo sapiens) (UniProt P98170); experiment: small molecules binding XIAP protein – biophysical, small-molecule microarray, fluorescence 635 nm, primary screen (AID 1181); details: higher = more signal;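 also: score merges 667 nm emission and signal to noise over triplicate slides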
Sequence of E3 ubiquitin-protein ligase XIAP (Homo sapiens) (P98170 whole entry, looked up): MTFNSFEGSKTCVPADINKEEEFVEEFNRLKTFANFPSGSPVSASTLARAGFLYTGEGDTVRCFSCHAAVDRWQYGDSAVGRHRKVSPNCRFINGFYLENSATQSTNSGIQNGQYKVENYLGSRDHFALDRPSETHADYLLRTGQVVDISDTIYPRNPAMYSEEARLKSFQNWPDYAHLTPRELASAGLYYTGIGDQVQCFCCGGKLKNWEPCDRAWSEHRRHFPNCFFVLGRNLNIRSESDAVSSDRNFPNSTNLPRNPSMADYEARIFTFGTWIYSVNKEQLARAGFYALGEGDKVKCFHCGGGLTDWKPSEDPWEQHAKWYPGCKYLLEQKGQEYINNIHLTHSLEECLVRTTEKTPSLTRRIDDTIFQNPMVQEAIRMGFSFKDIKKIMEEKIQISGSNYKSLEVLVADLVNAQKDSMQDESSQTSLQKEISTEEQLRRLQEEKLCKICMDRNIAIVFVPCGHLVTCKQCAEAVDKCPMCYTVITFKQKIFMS

Row | Compound | z-score [1] | z-score [2] | z-score [3] | composite z-score [4] | z-score [5] | z-score [6] | z-score [7] | z-score [8] | composite z-score [9]
1 | C=CCc1cccc([C@H]2N[C@H](C(=O)O)CC[C@@H]2C)c1 | 0.615 | 0.182 (inactive) | 0.948 (inactive) | 1.09 (inactive) | 1.14 (inactive) | 0.0903 (inactive) | 0.129 (inactive) | 1.02 | -0.0476
2 | CSCC[C@@H]1NC(=O)CC=C[C@@H](C)COC(=O)[C@H](CCSC)NC(=O)CC=C[C@@H](C)COC1=O | 0.413 | -1.37 (inactive) | 0.94 (inactive) | 0.576 (inactive) | -1.46 (inactive) | -0.251 (inactive) | -0.407 (inactive) | 0.613 | -0.243
3 | C=C(COC)/C(=C/C[C@@H](OC(=O)c1ccncc1)c1ccc(OCCO)cc1)c1cc(C(=O)OC)ccc1OC | 0.789 | -2.19 (inactive) | 1.36 (inactive) | -1.32 (inactive) | -2.6 (inactive) | 2.65 (inactive) | 1.79 (inactive) | 1.16 | -0.103
4 | CO[C@@H]1COC(=O)CC=C[C@H](C)COC(=O)[C@H](Cc2ccccc2)NC(=O)CC=C[C@H]1C | 0.0057 | -1.95 (inactive) | 0.266 (inactive) | 0.519 (inactive) | -1.02 (inactive) | 0.131 (inactive) | -0.0502 (inactive) | -0.094 | 0.0896
5 | CCN1C(C)=C(C(=O)OC)[C@@H](c2ccccc2)N2C(=O)[C@@]3(C(=O)OC)O[C@@]12[C@@H]1C(=O)N(c2ccccc2)C(=O)[C@@H]13 | 0.392 | -1.07 (inactive) | 0.839 (inactive) | 0.295 (inactive) | -0.85 (inactive) | -0.631 (inactive) | -0.21 (inactive) | 1.21 | -0.18
6 | C=CCC1=C[C@H]2[C@H]([C@@H]3C=C[C@]2(CC=C)C(=O)[C@]32CO2)[C@@]2(CO2)C1=O | 0.177 | -15.3 (active) | -1.92 (inactive) | -0.491 (inactive) | -0.763 (inactive) | 2.57 (inactive) | 1.51 (inactive) | -1.12 | 0.147
7 | CO[C@H]1O[C@H](CO)[C@@H](OC(=O)CCc2ccccc2)[C@@H]2OC(=O)[C@H](Cc3cccc(Br)c3)C/C=C/C[C@@H](Cc3cccc(Br)c3)C(=O)O[C@@H]12 | 1.13 | -3.87 (inactive) | 1.5 (inactive) | -0.578 (inactive) | -4.01 (inactive) | 1.41 (inactive) | 1.14 (inactive) | 1.45 | 0.0356
8 | C[N+](C)(C)CCCC[C@@H]1NC(=O)[C@H]2C[C@@H](C(=O)NCc3ccc(F)cc3)[C@@H](c3cccc(OCCO)c3)N2C1=O | 0.523 | -1.84 (inactive) | 1.33 (inactive) | -0.347 (inactive) | -1.62 (inactive) | 0.765 (inactive) | 0.604 (inactive) | -0.0523 | 0.245
9 | CO[C@H]1COC(=O)[C@@H](C)NC(=O)CC=C[C@@H](C)[C@H](OC)COC(=O)CC=C[C@@H]1C | 1.16 | -2.42 (inactive) | 0.563 (inactive) | -0.336 (inactive) | -2.65 (inactive) | 1.03 (inactive) | 0.505 (inactive) | 0.477 | -0.271
10 | COCC(=C=CC[C@H](O)c1ccc(OCCO)cc1)C[C@H](O)c1ccccn1 | 0.959 | -0.413 (inactive) | 1.33 (inactive) | -0.86 (inactive) | 0.275 (inactive) | 1.74 (inactive) | 1.21 (inactive) | 0.827 | -0.02
11 | C=CCN1C(=O)[C@]2(O[C@H](CCn3cc(CCO)nn3)[C@@H]([Si](C)(C)c3ccc(OC)cc3)[C@@H]2C)c2cc(NC(=O)c3ccc(OC)cc3)ccc21 | -1.89 | -2.6 (inactive) | -4.32 (inactive) | 1.31 (inactive) | 1.23 (inactive) | 1.8 (inactive) | 0.797 (inactive) | -4.33 | -0.104
12 | CO[C@H]1COC(=O)[C@H](Cc2ccccc2)NC(=O)CC=C[C@@H](C)[C@H](OC)COC(=O)CC=C[C@@H]1C | 0.471 | -1.43 (inactive) | 0.0446 (inactive) | 0.0048 (inactive) | -1.06 (inactive) | 0.373 (inactive) | 0.53 (inactive) | 0.562 | 0.0525
13 | COC(=O)C1=C(C)N(Cc2ccccc2)c2c(C(=O)OC)c(C(=O)OC)c(C(=O)OC)c(=O)n2[C@@H]1c1ccccc1 | 1.23 | -1.71 (inactive) | -0.364 (inactive) | 0.295 (inactive) | -1.05 (inactive) | -0.0311 (inactive) | 0.0198 (inactive) | 0.512 | -0.0841
14 | COc1ccc([Si](C)(C)[C@H]2[C@H](CC(=O)N3Cc4ccccc4C[C@H]3CO)O[C@@]3(C(=O)N(Cc4cccc(N5CCOC5=O)c4)c4ccccc43)[C@@H]2C)cc1 | -0.341 | -2.22 (inactive) | -1.71 (inactive) | -0.135 (inactive) | 0.446 (inactive) | 1.63 (inactive) | 0.856 (inactive) | -1.75 | 0.22
15 | CC(C)CNC(=O)[C@@]1(C)c2ccccc2C(=O)N(Cc2ccc(OC(F)(F)F)cc2)[C@H]1c1ccc(CO)cc1 | 0.518 | -1.51 (inactive) | 1.88 (inactive) | 0.329 (inactive) | -0.229 (inactive) | 0.726 (inactive) | 0.152 (inactive) | 1.75 | 0.149
16 | O=C(CS)NCCCCCNC(=O)[C@H]1C[C@H]2C(=O)N[C@@H](Cc3ccccc3)C(=O)N2[C@H]1c1ccc(O)cc1 | 0.0833 | 0.359 (inactive) | 1.19 (inactive) | 0.44 (inactive) | 0.895 (inactive) | 0.394 (inactive) | 0.102 (inactive) | 0.833 | 0.0123
17 | COc1cccc([C@@H]2[C@@H](C)CC[C@H]3C(=O)N4[C@H](c5cccc(OC)c5)[C@@H](C)CC[C@H]4C(=O)N23)c1 | 1.96 | -2.76 (inactive) | 1.24 (inactive) | -1.35 (inactive) | -3.28 (inactive) | 0.697 (inactive) | -1.17 (inactive) | 1.42 | -0.0599
18 | C=CC[C@]1(C(=O)NCC(O)CO)N=C(c2ccc(OCCCO)cc2)O[C@H]1c1ccccc1 (stereo partly specified) | 0.766 | -1.49 (inactive) | 0.776 (inactive) | -0.537 (inactive) | -1.07 (inactive) | 1.44 (inactive) | 0.199 (inactive) | 1.01 | -0.0102
19 | C=CCC(OC(C)=O)[C@@H]1[C@@H](N(Cc2cc3ccccc3o2)C(=O)Cc2ccc(F)cc2)c2cc(OCCCO)ccc2N1C(=O)c1ccc(-c2ccccc2)cc1 (stereo partly specified) | 1.13 | -0.588 (inactive) | -0.518 (inactive) | -0.177 (inactive) | -0.157 (inactive) | 1.17 (inactive) | 0.845 (inactive) | 0.673 | -0.332
20 | CO[C@H]1COC(=O)CC=C[C@H](C)COC(=O)[C@@H](OCc2ccccc2)C=C[C@@H]1C | -0.103 | -0.348 (inactive) | 1.46 (inactive) | -2.5 (inactive) | -1.22 (inactive) | 0.566 (inactive) | 0.171 (inactive) | 0.627 | -0.22
21 | O=C1OCCC=C[C@H]2OC34C=CCN(Cc5ccccc5)C(=O)[C@H]3N(CCO)C(=O)[C@@H]4C12 (stereo partly specified) | -0.21 | -1.5 (inactive) | 0.768 (inactive) | -1.19 (inactive) | -2.28 (inactive) | 1.27 (inactive) | 0.627 (inactive) | 0.47 | -0.569
22 | O=C1OCC=C[C@H]2OC34C=CCN(Cc5ccccc5)C(=O)[C@H]3N(CCCCCO)C(=O)[C@@H]4[C@@H]12 (stereo partly specified) | -0.399 | -0.693 (inactive) | 0.238 (inactive) | -0.0022 (inactive) | -0.512 (inactive) | 1.77 (inactive) | 1.22 (inactive) | 0.58 | 0.101
23 | C=CC[C@]1(C(=O)OC)N=C(c2ccc(OCCCO)cc2)O[C@H]1c1ccccc1CN=[N+]=[N-] | 0.84 | -4.46 (inactive) | -0.609 (inactive) | 0.632 (inactive) | 0.0359 (inactive) | 2.63 (inactive) | 0.604 (inactive) | 0.239 | 0.232
24 | C=C(/C(=C/C[C@@H](OC(=O)c1ccncc1)c1ccc(CO)o1)c1cnc2ccccc2c1)C(C)C | 0.0389 | -2.58 (inactive) | 0.558 (inactive) | -6.53 (inactive) | -0.475 (inactive) | 1.4 (inactive) | 0.811 (inactive) | 1.17 | 0.374
